Values joined by “and” are separate entries in the source; they are usually repeats but may differ in a detail not shown here. Identical values can stand only once. Where a structure was tested more than once in an assay, its records may differ in their call. Active and inactive are the calls of the source. How the source made its calls: active means hit-call score of the fitted dose curve at least 0.9, where 1 is the maximum; inactive means score below 0.9.
Read-out: Vascular cell adhesion molecule 1 (VCAM1), VCAM1 (gene 7412)
Test: BSK_LPS_VCAM1: BioMAP Diversity Plus: LPS Assay for Vascular cell adhesion molecule 1 (VCAM1) Biomarker Activity (AID 2283086)
Conditions: primary human HUVEC with PBMC; actives raise or lower the signal
Outline: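 Human umbilical vein endothelial cells co-cultured with peripheral blood mononuclear cells under LPS stimulation were exposed to test chemical for 24 h. VCAM-1 levels were then measured by ELISA, with bidirectional curve fitting relative to DMSO as negative control and baseline.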

| Structure (SMILES) | AC50 | outcome |
| --- | --- | --- |
| C=CC(=O)OCC(F)(F)C(F)F | 38 µM (active) and 24.3 µM (active) | – |
| COP(=O)(O)OC | – | inactive |
| O=C(O)C(F)(F)C(F)(F)C(=O)O | – | inactive |
| O=C(O)C=CC(F)(C(F)(F)F)C(F)(F)F | – | inactive |
| O=C(O)C(F)(F)OC(F)(F)C(F)(F)OC(F)(F)F | – | inactive |
| COP(N)(=S)OC | – | inactive |
| CCCCN(CCCC)SN(C)C(=O)Oc1cccc2c1OC(C)(C)C2 | 25.7 µM (active) | – |
| FC(F)(F)C(F)(C(F)(F)F)C(F)(F)C(F)(F)CC1CO1 (configuration not stated) | – | inactive |
| CCOP(=S)(OCC)SCS(=O)(=O)CC | – | inactive |
| CC(C)Nc1ccc(Nc2ccccc2)cc1 | 10.2 µM (active) | – |
| CC(O)C(F)(F)C(F)(F)F (configuration not stated) | – | inactive |
| CCN(CC)c1ccccc1 | – | inactive |
| O=C(O)C(F)(OC(F)(F)C(F)(F)C(F)(F)F)C(F)(F)F (configuration not stated) | – | inactive |
| ClC(Cl)c1ccccc1 | – | inactive |
| Cc1ccc2c(c1N)C(=O)c1ccccc1C2=O | – | inactive |
| O=S1(=O)OCC2C(CO1)C1(Cl)C(Cl)=C(Cl)C2(Cl)C1(Cl)Cl (configuration not stated) | – | inactive |
| O=P(Oc1ccccc1)(Oc1ccccc1)Oc1ccccc1 | 20 µM (active) | – |
| OCC(F)(F)OC(F)(F)C(F)(F)OC(F)(F)C(F)(F)OC(F)(F)F | 42.8 µM (active) | inactive |
| OCC(F)(F)OC(F)(F)C(F)(F)OC(F)(F)C(F)(F)OC(F)(F)CO | – | inactive |
| [N-]=[N+]=[N-] | – | inactive |
| CSC(C)(C)C=NO | – | inactive |
| CCCCC(CC)COP(=O)(Oc1ccccc1)Oc1ccccc1 (configuration not stated) | 13 µM (active) | – |
| CCCCc1ccccc1 | – | inactive |
| CCOP(=S)(NC(C)C)Oc1ccccc1C(=O)OC(C)C (configuration not stated) | – | inactive |
| CCCN(CCC)c1c([N+](=O)[O-])cc(C(C)C)cc1[N+](=O)[O-] | 26.1 µM (active) | – |
| CCCCC(CC)COC(=O)c1c(Br)c(Br)c(Br)c(Br)c1C(=O)OCC(CC)CCCC (configuration not stated) | – | inactive |
| CC(Cl)CN(C)C (configuration not stated) | – | inactive |
| COC(=O)C(F)(F)C(F)(F)OC(F)(C(F)(F)F)C(F)(F)OC(F)=C(F)F (configuration not stated) | – | inactive |

Read-out: CD38, CD38 (gene 952)
Test: BSK_SAg_CD38: BioMAP Diversity Plus: SAg Assay for CD38 Biomarker Activity (AID 2283087)
Conditions: primary human HUVEC with PBMC; actives raise or lower the signal
Outline: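 Fluorescence ELISA of cell-surface CD38 served as the read-out, with either increase or decrease fitted against DMSO controls. Cells were a human umbilical vein endothelium plus PBMC co-culture under SEB/TSST-1 stimulation, measured 24 h after dosing.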

| Structure (SMILES) | AC50 | outcome |
| --- | --- | --- |
| C=CC(=O)OCC(F)(F)C(F)F | 24.2 µM (active) and 36.9 µM (active) | – |
| COP(=O)(O)OC | – | inactive |
| O=C(O)C(F)(F)C(F)(F)C(=O)O | – | inactive |
| O=C(O)C=CC(F)(C(F)(F)F)C(F)(F)F | – | inactive |
| O=C(O)C(F)(F)OC(F)(F)C(F)(F)OC(F)(F)F | – | inactive |
| COP(N)(=S)OC | – | inactive |
| CCCCN(CCCC)SN(C)C(=O)Oc1cccc2c1OC(C)(C)C2 | 31.4 µM (active) | – |
| FC(F)(F)C(F)(C(F)(F)F)C(F)(F)C(F)(F)CC1CO1 (configuration not stated) | – | inactive |
| CCOP(=S)(OCC)SCS(=O)(=O)CC | – | inactive |
| CC(C)Nc1ccc(Nc2ccccc2)cc1 | 4.14 µM (active) | – |
| CC(O)C(F)(F)C(F)(F)F (configuration not stated) | – | inactive |
| CCN(CC)c1ccccc1 | – | inactive |
| O=C(O)C(F)(OC(F)(F)C(F)(F)C(F)(F)F)C(F)(F)F (configuration not stated) | – | inactive |
| ClC(Cl)c1ccccc1 | – | inactive |
| Cc1ccc2c(c1N)C(=O)c1ccccc1C2=O | 12.6 µM (active) | – |
| O=S1(=O)OCC2C(CO1)C1(Cl)C(Cl)=C(Cl)C2(Cl)C1(Cl)Cl (configuration not stated) | – | inactive |
| O=P(Oc1ccccc1)(Oc1ccccc1)Oc1ccccc1 | 31.7 µM (active) | – |
| OCC(F)(F)OC(F)(F)C(F)(F)OC(F)(F)C(F)(F)OC(F)(F)F | 48.8 µM (active) | inactive |
| OCC(F)(F)OC(F)(F)C(F)(F)OC(F)(F)C(F)(F)OC(F)(F)CO | 24.3 µM (active) | inactive |
| [N-]=[N+]=[N-] | – | inactive |
| CSC(C)(C)C=NO | – | inactive |
| CCCCC(CC)COP(=O)(Oc1ccccc1)Oc1ccccc1 (configuration not stated) | 20 µM (active) | – |
| CCCCc1ccccc1 | – | inactive |
| CCOP(=S)(NC(C)C)Oc1ccccc1C(=O)OC(C)C (configuration not stated) | – | inactive |
| CCCN(CCC)c1c([N+](=O)[O-])cc(C(C)C)cc1[N+](=O)[O-] | 28.6 µM (active) | – |
| CCCCC(CC)COC(=O)c1c(Br)c(Br)c(Br)c(Br)c1C(=O)OCC(CC)CCCC (configuration not stated) | – | inactive |
| CC(Cl)CN(C)C (configuration not stated) | – | inactive |
| COC(=O)C(F)(F)C(F)(F)OC(F)(C(F)(F)F)C(F)(F)OC(F)=C(F)F (configuration not stated) | 0.864 µM (active) | inactive |

Read-out: CD40, CD40 (gene 958)
Test: BSK_SAg_CD40: BioMAP Diversity Plus: SAg Assay for CD40 Biomarker Activity (AID 2283088)
Conditions: primary human HUVEC with PBMC; actives raise or lower the signal
Outline: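 Fluorescence ELISA read-out of CD40 from umbilical vein endothelium plus peripheral blood mononuclear cells, sampled 24 h after dosing. Values come from bidirectional curve fitting with DMSO as baseline.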

| Structure (SMILES) | AC50 | outcome |
| --- | --- | --- |
| C=CC(=O)OCC(F)(F)C(F)F | 37.2 µM (active) and 35.3 µM (active) | – |
| COP(=O)(O)OC | – | inactive |
| O=C(O)C(F)(F)C(F)(F)C(=O)O | – | inactive |
| O=C(O)C=CC(F)(C(F)(F)F)C(F)(F)F | – | inactive |
| O=C(O)C(F)(F)OC(F)(F)C(F)(F)OC(F)(F)F | – | inactive |
| COP(N)(=S)OC | – | inactive |
| CCCCN(CCCC)SN(C)C(=O)Oc1cccc2c1OC(C)(C)C2 | 26.2 µM (active) | – |
| FC(F)(F)C(F)(C(F)(F)F)C(F)(F)C(F)(F)CC1CO1 (configuration not stated) | – | inactive |
| CCOP(=S)(OCC)SCS(=O)(=O)CC | – | inactive |
| CC(C)Nc1ccc(Nc2ccccc2)cc1 | 13.1 µM (active) | – |
| CC(O)C(F)(F)C(F)(F)F (configuration not stated) | – | inactive |
| CCN(CC)c1ccccc1 | – | inactive |
| O=C(O)C(F)(OC(F)(F)C(F)(F)C(F)(F)F)C(F)(F)F (configuration not stated) | – | inactive |
| ClC(Cl)c1ccccc1 | – | inactive |
| Cc1ccc2c(c1N)C(=O)c1ccccc1C2=O | – | inactive |
| O=S1(=O)OCC2C(CO1)C1(Cl)C(Cl)=C(Cl)C2(Cl)C1(Cl)Cl (configuration not stated) | – | inactive |
| O=P(Oc1ccccc1)(Oc1ccccc1)Oc1ccccc1 | 25.9 µM (active) | – |
| OCC(F)(F)OC(F)(F)C(F)(F)OC(F)(F)C(F)(F)OC(F)(F)CO | 30 µM (active) | inactive |
| [N-]=[N+]=[N-] | – | inactive |
| CSC(C)(C)C=NO | – | inactive |
| CCCCC(CC)COP(=O)(Oc1ccccc1)Oc1ccccc1 (configuration not stated) | 20 µM (active) | – |
| CCCCc1ccccc1 | – | inactive |
| CCOP(=S)(NC(C)C)Oc1ccccc1C(=O)OC(C)C (configuration not stated) | – | inactive |
| CCCN(CCC)c1c([N+](=O)[O-])cc(C(C)C)cc1[N+](=O)[O-] | 30.1 µM (active) | – |
| CCCCC(CC)COC(=O)c1c(Br)c(Br)c(Br)c(Br)c1C(=O)OCC(CC)CCCC (configuration not stated) | – | inactive |
| CC(Cl)CN(C)C (configuration not stated) | – | inactive |

Reference: PubChem BioAssay (EPA / NIEHS)
